Reference: PubChem BioAssay
Records with an inconclusive call do not appear. Activity calls are given as the source filed them.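 The calls were made as follows, unless noted: active = percent response above a set limit, the screen-wide mean plus 3 SD (cut at about 130% in these data); inactive = the rest.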

Key:
[1] = yeast TOR pathway RPL19A-GFP modulators, primary screen, cell-based, S. cerevisiae, multiplex flow cytometry (AID 1862; in the data active = percent of DMSO control GFP below about 86%;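 also: lower values mimic rapamycin by blocking the RPL19A rise seen in DMSO cells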); details: S. cerevisiae RPL19A-GFP strain, flow cytometry fluorescence, 3 h; at 10 µM; stronger effect = lower value
[2] = modulators of MEP2-GFP levels in yeast, primary screen, S. cerevisiae, multiplex flow cytometry (AID 1867;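 active = GFP response, as percent of the DMSO control, above the screen-wide mean plus 3 SD, about 139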;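 also: median GFP channel fluorescence of barcode-gated MEP2-GFP cells measured by flow cytometry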); details: S. cerevisiae MEP2-GFP strain, 3 h, at 10 µM, stronger effect = higher value, 100% means same as DMSO wells
[3] = modulators of CIT2-GFP expression in yeast, primary screen, S. cerevisiae, GFP fusion, multiplex flow cytometry (AID 1870); details: 3 h, at 10 µM, stronger effect = higher value;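 also: barcoded CIT2-GFP strain pooled with four other GFP strains with rapamycin as positive control; median GFP fluorescence per well over plate mean of DMSO wells so 100% = DMSO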
[4] = modulators of LAP4-GFP expression in yeast, primary screen, S. cerevisiae, multiplex flow cytometry (AID 1873;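 active = GFP signal, as percent of the solvent control, above the screen mean plus 3 SD, about 149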); details: 3 h, at 10 µM, stronger effect = higher value
[5] = modulators of AGP1-GFP expression in yeast TOR pathway, primary screen, cell-based, multiplex flow cytometry, S. cerevisiae (AID 1887;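 active = GFP signal above the screen-wide mean plus 3 SD, that is over about 124.5% of the solvent control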;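 also: AGP1-GFP fusion strain of S. cerevisiae within a five-strain barcoded multiplex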); details: 3 h, at 10 µM, stronger effect = higher value
[6] = inhibitors of CD8+ T cell-vesicle binding, pilot screen, LFA-1/ICAM-1 modulator project, MLPCN validation set, flow cytometry (AID 2523;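 active = response below a set limit, under 55% cells CD8-positive and vesicle-bound, and CD8 cells' 90th-percentile brightness under 279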;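 as to vesicle binding response: mean PE anti-B7-1 fluorescence of CD8+ cells relative to row control; 100% = QL9-loaded vesicles with DMSO vehicle in the same plate row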); details: 2C mouse CD8+ T cells, at 7 µM, stronger effect = lower value; double positive events: measured here: CD8+/vesicle+ event percentage
[7] = molecular target: Integrin beta-1 (Homo sapiens) + Integrin alpha-4 (Homo sapiens) (UniProt P13612+P05556); assay: inhibition of HUTS-21 binding to VLA-4, pilot screen, VLA-4 allosteric modulator project, U937 cells, HUTS-21 mAb, flow cytometry, validation set (AID 2674;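 active = inhibition above 50%, about 3 SD of the validation set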;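 also: antibody binding induced by the VLA-4 ligand LDV present at three times its Kd; 0% = LDV ligand with antibody and no compound and 100% = antibody without LDV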); details: HUTS-21 LIBS mAb binding, at 6.7 µM, stronger effect = higher value, binding induced by LDV ligand
[8] = superoxide lowering in aged yeast cells, pilot screen, validation compound set (AID 2706;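 active = superoxide response below 65% of plate, a cut near 3 SD across the whole screen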;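 also: yeast exposed to compound for one week at 30 degrees C before staining; 100% = mean of all compound wells on the same plate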); details: S. cerevisiae aging, superoxide DHE fluorescence; at 10 µM; stronger effect = lower value
[9] = molecular target: Beta-adrenergic receptor kinase 1 (Homo sapiens) (UniProt P25098); assay: GRK2 binders displacing RNA aptamer, biochemical, validation, human GRK2, bead flow cytometry (AID 488806;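 active = aptamer binding inhibition above 30%, about 3 SD of noise from non-fluorescent compounds; inactive = inhibition at or below 30%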); details: bead-bound GRK2, FAM-aptamer displacement, at 10 µM, stronger effect = higher value
[10] = molecular target: Beta-2 adrenergic receptor (Homo sapiens) (UniProt P07550); assay: beta2AR agonists driving receptor internalization, pilot screen, cell-based, FAP fluorogen, flow cytometry, validation set (AID 504459;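 active = percent response above 42, roughly 3 SD of non-fluorescent test compounds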;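 also: agonist-driven loss of surface beta2AR via internalization measured by FAP dye flow cytometry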); details: Am2.2-beta2AR cells, FAP surface receptor flow cytometry; at 10 µM; stronger effect = higher value
[11] = molecular target: AP-2 complex subunit beta (Homo sapiens) (UniProt P63010); assay: inhibitors of arrestin peptide binding to AP2, pilot screen, biochemical, validation set, GST-AP2 beads, flow cytometry (AID 504541;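 active = inhibition above 54%, about 3 SD of non-fluorescent compounds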;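 also: AP2 carries R879A mutation and is captured from E. coli lysate; bead-bound FITC arrestin peptide fluorescence measuring arrestin peptide binding to AP2; 0% = DMSO wells and 100% = excess unlabeled arrestin peptide control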); details: FITC arrestin peptide, at 10 µM, stronger effect = higher value, AP2 beta2 appendage fragment, R879A mutant
[12] = yeast V-ATPase proton transport modulators, S. cerevisiae, pHLuorin, HTS validation (AID 504600; in the data active = response above about 15%;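 also: plate controls were DMSO for no effect and reference compound for full effect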); details: S. cerevisiae pHLuorin cytosolic pH, at 10 µM, stronger effect = higher value
[13] = system: anti-desmoglein-3 scFv antibody binding to human DSG3; assay: inhibitors of anti-DSG3 scFv binding to DSG3, pilot screen, biochemical, validation compound set, bead-based, flow cytometry (AID 588368;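 active = binding below the plate cutoff, the plate median minus 3 SD, with a reading above zero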;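 also: signal is the median channel fluorescence of bead-bound GFP antibody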); details: Protein G beads, DSG3-Fc, scFv-GFP binding, at 10 µM, stronger effect = lower value
[14] = inhibitors of fungal efflux pumps CDR1, CDR2, MDR1, pilot screen, validation compound set, multiplex, phenotypic (AID 588506;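 active = efflux inhibition above 0.42, the validation set average plus 4 SD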;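 also: Nile Red retained in cells so higher fluorescence means more efflux inhibition; 0 = negative control wells and 1 = enniatin B 25 µM full block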); details: S. cerevisiae pump-expressing triplex, Nile Red efflux flow cytometry; at 10 µM; stronger effect = higher value; the pumps come from Candida albicans
[15] = molecular target: ATP-binding cassette sub-family B member 6 (Homo sapiens) (UniProt Q9NP58); assay: ABCB6 transporter inhibitors, pilot screen, K562-ABCB6 cells, flow cytometry, validation set (AID 588550;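 active = inhibition above the screen-wide mean plus 3 SD, about 51%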;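 also: 0% = DMSO wells and 100% = benzethonium chloride 70 µM positive control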); details: K562-ABCB6 porphyrin accumulation, 1 h, at 10 µM, stronger effect = higher value
[16] = promoters of myeloid differentiation in arrested cells, primary screen, cell-based, GFP/MAC1 double positive, flow cytometry, validation set (AID 588685;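 active = differentiation response of at least 50%, scaled between solvent and reference control, from cells with both markers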;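 also: compound exposure lasts four days before antibody staining and flow analysis; 0% = DMSO wells and 100% = 5 µM fulvestrant positive control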); details: ER-HoxA9 marrow cells, stronger effect = higher value, normalized: vehicle 0, fulvestrant 100

Sequence of ATP-binding cassette sub-family B member 6 (Homo sapiens) (Q9NP58 whole entry, looked up): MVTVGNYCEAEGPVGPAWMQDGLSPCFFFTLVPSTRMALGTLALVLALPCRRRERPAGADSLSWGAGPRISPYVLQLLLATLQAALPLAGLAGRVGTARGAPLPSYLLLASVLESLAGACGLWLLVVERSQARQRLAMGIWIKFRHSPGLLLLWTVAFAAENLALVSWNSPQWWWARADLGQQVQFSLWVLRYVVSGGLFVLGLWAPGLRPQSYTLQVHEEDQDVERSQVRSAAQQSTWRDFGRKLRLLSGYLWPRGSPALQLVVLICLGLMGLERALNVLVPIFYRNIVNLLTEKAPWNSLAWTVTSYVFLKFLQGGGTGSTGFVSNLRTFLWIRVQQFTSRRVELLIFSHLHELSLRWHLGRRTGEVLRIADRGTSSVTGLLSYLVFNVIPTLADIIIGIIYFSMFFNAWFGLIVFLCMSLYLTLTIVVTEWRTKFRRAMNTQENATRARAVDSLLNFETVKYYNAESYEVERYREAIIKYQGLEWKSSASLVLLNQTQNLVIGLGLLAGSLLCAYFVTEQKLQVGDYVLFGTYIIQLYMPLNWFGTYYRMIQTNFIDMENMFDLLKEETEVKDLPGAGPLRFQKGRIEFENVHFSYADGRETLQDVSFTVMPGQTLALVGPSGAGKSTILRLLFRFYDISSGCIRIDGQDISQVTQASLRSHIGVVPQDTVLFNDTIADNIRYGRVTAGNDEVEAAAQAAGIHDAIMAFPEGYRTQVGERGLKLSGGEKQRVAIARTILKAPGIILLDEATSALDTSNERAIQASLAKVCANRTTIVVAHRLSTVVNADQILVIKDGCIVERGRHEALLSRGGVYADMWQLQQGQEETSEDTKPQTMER
Sequence of AP-2 complex subunit beta (Homo sapiens) (P63010 whole entry, looked up, the tested form may be a part, one chain of several): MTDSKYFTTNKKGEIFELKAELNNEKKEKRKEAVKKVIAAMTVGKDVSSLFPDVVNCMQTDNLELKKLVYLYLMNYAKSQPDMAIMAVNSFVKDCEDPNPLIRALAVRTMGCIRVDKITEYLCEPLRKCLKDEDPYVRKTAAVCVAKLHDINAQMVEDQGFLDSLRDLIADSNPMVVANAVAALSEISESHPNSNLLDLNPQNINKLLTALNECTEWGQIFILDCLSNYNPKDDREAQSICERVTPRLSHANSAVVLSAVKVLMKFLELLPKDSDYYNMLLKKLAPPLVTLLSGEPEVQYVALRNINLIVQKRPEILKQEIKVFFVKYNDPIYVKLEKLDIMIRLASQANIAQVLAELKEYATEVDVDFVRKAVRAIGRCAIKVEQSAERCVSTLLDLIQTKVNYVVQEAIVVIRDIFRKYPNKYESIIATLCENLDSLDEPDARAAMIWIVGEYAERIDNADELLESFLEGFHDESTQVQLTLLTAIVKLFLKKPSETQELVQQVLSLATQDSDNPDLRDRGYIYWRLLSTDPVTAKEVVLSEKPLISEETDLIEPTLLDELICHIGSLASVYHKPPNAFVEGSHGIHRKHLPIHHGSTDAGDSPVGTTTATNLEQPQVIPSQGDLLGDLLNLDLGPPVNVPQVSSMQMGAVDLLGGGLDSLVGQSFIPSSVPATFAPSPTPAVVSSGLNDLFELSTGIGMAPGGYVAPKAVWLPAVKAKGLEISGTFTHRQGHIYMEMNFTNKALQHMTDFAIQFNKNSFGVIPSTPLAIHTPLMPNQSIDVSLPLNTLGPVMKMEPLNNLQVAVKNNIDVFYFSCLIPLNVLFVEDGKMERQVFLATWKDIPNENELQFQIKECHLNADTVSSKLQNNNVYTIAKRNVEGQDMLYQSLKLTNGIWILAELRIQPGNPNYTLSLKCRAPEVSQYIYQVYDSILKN
Sequence of Beta-2 adrenergic receptor (Homo sapiens) (P07550 whole entry, looked up): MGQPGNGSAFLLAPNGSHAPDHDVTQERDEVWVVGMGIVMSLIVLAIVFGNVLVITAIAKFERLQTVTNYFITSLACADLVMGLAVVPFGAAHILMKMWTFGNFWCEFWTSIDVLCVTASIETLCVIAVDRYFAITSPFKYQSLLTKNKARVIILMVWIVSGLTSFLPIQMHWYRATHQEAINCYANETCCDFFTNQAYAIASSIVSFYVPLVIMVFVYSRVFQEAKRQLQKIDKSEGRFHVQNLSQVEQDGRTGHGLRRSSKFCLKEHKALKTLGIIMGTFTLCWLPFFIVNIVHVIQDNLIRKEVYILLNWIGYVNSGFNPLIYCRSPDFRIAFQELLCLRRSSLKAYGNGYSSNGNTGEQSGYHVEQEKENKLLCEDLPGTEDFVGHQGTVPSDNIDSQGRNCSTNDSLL
Sequence of Beta-adrenergic receptor kinase 1 (Homo sapiens) (P25098 whole entry, looked up): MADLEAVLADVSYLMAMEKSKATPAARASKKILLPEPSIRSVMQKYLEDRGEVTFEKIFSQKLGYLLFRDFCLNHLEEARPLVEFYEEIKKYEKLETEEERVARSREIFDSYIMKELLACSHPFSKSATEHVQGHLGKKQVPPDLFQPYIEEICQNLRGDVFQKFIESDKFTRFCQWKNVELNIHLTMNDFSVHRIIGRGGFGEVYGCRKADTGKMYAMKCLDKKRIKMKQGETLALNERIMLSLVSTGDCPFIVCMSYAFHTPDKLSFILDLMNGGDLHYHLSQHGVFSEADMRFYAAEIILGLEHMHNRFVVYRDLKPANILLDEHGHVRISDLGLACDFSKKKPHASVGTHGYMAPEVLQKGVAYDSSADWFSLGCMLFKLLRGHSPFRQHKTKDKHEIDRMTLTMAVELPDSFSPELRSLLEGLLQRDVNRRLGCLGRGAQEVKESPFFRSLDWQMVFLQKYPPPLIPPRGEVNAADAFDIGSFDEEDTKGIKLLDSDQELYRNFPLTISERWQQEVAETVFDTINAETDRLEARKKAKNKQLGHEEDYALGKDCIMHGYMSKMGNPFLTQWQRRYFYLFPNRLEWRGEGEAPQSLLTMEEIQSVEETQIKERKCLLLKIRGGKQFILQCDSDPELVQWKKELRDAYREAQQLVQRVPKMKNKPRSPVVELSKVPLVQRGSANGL
Sequence of Integrin beta-1 (Homo sapiens) + Integrin alpha-4 (Homo sapiens) (P05556 whole entry, looked up): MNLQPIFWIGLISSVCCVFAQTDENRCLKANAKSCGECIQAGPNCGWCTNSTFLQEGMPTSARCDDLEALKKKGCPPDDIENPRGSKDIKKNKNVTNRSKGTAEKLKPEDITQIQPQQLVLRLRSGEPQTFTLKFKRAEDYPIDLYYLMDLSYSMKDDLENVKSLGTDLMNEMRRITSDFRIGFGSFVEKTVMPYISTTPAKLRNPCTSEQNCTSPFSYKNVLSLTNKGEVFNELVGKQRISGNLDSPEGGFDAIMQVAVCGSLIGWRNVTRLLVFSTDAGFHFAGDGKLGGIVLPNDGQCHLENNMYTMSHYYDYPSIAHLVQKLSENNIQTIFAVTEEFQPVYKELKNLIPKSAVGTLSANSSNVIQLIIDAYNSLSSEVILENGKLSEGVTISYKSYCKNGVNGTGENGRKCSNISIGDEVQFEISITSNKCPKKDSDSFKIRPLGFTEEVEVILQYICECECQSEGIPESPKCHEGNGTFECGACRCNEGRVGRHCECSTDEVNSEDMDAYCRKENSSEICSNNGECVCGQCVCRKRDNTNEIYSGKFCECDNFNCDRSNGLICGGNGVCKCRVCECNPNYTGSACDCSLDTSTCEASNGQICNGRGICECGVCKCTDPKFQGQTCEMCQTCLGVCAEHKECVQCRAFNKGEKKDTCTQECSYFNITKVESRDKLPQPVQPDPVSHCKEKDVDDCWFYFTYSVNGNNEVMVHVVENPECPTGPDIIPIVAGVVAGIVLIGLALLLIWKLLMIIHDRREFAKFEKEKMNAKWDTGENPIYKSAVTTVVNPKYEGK
Sequence of Integrin beta-1 (Homo sapiens) + Integrin alpha-4 (Homo sapiens) (P13612 whole entry, looked up): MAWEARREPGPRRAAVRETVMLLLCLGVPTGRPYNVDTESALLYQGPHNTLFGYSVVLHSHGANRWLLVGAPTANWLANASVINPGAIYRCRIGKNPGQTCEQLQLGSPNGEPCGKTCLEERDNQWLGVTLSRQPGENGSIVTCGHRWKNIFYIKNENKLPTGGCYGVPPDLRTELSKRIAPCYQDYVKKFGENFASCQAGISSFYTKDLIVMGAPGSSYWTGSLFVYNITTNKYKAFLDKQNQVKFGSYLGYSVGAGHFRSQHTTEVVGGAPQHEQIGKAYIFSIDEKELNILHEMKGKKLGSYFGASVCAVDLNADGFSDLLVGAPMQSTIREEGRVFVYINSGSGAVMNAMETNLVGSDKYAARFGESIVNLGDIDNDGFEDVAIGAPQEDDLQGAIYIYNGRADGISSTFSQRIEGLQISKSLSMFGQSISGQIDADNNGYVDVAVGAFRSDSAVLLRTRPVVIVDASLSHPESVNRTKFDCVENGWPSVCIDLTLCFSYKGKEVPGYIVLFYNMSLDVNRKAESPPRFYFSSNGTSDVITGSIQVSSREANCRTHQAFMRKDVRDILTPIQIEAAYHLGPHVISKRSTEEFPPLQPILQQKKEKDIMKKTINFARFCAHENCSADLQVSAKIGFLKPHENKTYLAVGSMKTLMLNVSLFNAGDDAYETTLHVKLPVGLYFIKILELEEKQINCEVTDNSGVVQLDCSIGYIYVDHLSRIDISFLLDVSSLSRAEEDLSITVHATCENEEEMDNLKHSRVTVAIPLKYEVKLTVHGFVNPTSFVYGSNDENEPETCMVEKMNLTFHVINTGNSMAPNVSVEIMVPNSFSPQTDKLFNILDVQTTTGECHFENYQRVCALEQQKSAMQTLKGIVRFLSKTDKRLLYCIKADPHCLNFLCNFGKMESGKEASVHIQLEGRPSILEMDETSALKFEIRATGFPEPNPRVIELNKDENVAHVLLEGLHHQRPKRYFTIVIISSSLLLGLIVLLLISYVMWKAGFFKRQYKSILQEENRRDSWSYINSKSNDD

Structure (SMILES) | percent of DMSO control GFP [1] | GFP response vs DMSO [2] | percent response of DMSO control [3] | GFP response vs DMSO [4] | GFP response, % of DMSO [5] | double positive events [6] [%] | vesicle binding response [6] | inhibition [7] | superoxide response (% of plate) [8] | aptamer binding inhibition [9] | response [10] | inhibition [11] | response [12] | binding (% of control) [13] | efflux inhibition (fraction of control) [14] | inhibition [15] | differentiation response [16]
COc1ccccc1NC(=O)Cn1c(C)cc(=O)c2cccc(OC)c21 | 102% (inactive) | 108% (inactive) | 100% (inactive) | 90.2% (inactive) | 99.9% (inactive) | 60.7 | 79.1% (inactive) | -11.8% (inactive) | 105% (inactive) | 4% (inactive) | 11.6% (inactive) | -11.8% (inactive) | 0.11% (inactive) | 103% (inactive) | 0.58 (active) | 6% (inactive) | -5.68% (inactive)
O=C(O)c1ccccc1C(=O)OCCCCOC(=O)c1ccccc1C(=O)O | 104% (inactive) | 85.6% (inactive) | 105% (inactive) | 82.2% (inactive) | 98.6% (inactive) | 64.9 | 1380% (inactive) | -0.45% (inactive) | 88% (inactive) | 6% (inactive) | -3.48% (inactive) | -4.07% (inactive) | 1.28% (inactive) | 92.7% (inactive) | 0.21 (inactive) | 2% (inactive) | 4.15% (inactive)
COc1ccc(/C=C\c2nc(=O)c3ccccc3o2)cc1 | 111% (inactive) | 100% (inactive) | 101% (inactive) | 81.5% (inactive) | 96.7% (inactive) | 64.1 | 360% (inactive) | 6.81% (inactive) | 108% (inactive) | 5% (inactive) | 2.1% (inactive) | 0.71% (inactive) | 8.52% (inactive) | 98% (inactive) | -0.01 (inactive) | 3% (inactive) | 6.11% (inactive)
COc1ccc(CCN2CNc3c(c(=O)n(C)c(=O)n3C)C2)cc1OC | 99.8% (inactive) | 103% (inactive) | 102% (inactive) | 118% (inactive) | 116% (inactive) | 60.5 | 214% (inactive) | -1.97% (inactive) | 93.5% (inactive) | -4% (inactive) | -3.69% (inactive) | -4.43% (inactive) | -9.61% (inactive) | 99.7% (inactive) | 0.04 (inactive) | -5% (inactive) | -4% (inactive)
Cc1cccc(CN2CCN(C(c3ccccc3)c3ccc(Cl)cc3)CC2)c1 (stereo not given) | 97.7% (inactive) | 104% (inactive) | 98.2% (inactive) | 99.4% (inactive) | 96.9% (inactive) | 62.4 | 227% (inactive) | -6.04% (inactive) | 99.2% (inactive) | 2% (inactive) | 8.57% (inactive) | 35.5% (inactive) | 0.49% (inactive) | 105% (inactive) | 0.46 (active) | -1% (inactive) | 26.3% (inactive)
NC(=O)c1cnccn1 | 101% (inactive) | 110% (inactive) | 92.5% (inactive) | 110% (inactive) | 111% (inactive) | 60.5 | 240% (inactive) | 10.8% (inactive) | 102% (inactive) | 9% (inactive) | -6.65% (inactive) | -9.13% (inactive) | 11.1% (inactive) | 102% (inactive) | -0.09 (inactive) | 2% (inactive) | 25.6% (inactive)
Cc1ccc(NC(=O)CSc2nc(O)c(Cc3ccccc3)c(=O)n2-c2ccccc2)cc1 | 103% (inactive) | 105% (inactive) | 94.2% (inactive) | 99.3% (inactive) | 102% (inactive) | 65 | 210% (inactive) | -6.68% (inactive) | 95.4% (inactive) | 3% (inactive) | 3.5% (inactive) | 16.9% (inactive) | -1.44% (inactive) | 97.7% (inactive) | -0.17 (inactive) | 9% (inactive) | 1.22% (inactive)
Fc1ccc(NC(=S)Nc2ccccc2Cl)cc1 | 91.1% (inactive) | 133% (inactive) | 106% (inactive) | 78.7% (inactive) | 93.1% (inactive) | 63.7 | 235% (inactive) | 20% (inactive) | 91.9% (inactive) | 3% (inactive) | -6.11% (inactive) | 10.1% (inactive) | 0.15% (inactive) | 102% (inactive) | 0.37 (inactive) | 12% (inactive) | -1.64% (inactive)
Cc1ccc2nc(NC3=NC(CC(=O)O)C(=O)N3)nc(C)c2c1 (stereo not given) | 105% (inactive) | 100% (inactive) | 106% (inactive) | 93.3% (inactive) | 106% (inactive) | 65.9 | 214% (inactive) | 0.58% (inactive) | 96.2% (inactive) | 2% (inactive) | -2.27% (inactive) | 8.29% (inactive) | 2.1% (inactive) | 96.1% (inactive) | 0.36 (inactive) | 6% (inactive) | 9.04% (inactive)
CCc1c(C(C)=O)oc2ccc3c(C)cc(=O)oc3c12 | 94.6% (inactive) | 125% (inactive) | 115% (inactive) | 91.9% (inactive) | 101% (inactive) | 61.9 | 146% (inactive) | -13.9% (inactive) | 92.5% (inactive) | 1% (inactive) | 1.28% (inactive) | -11.6% (inactive) | 0.32% (inactive) | 99% (inactive) | -0.17 (inactive) | 11% (inactive) | 9.01% (inactive)
